Where “and” joins values, the source holds several entries; their conditions need not be identical. Identical values can stand only once. Inconclusive results are not listed. Where a call stands in place of a potency, no number is given. Some structures have more than one record in an assay (separate samples or runs), and their calls can disagree. Calls of active or inactive are those of the source. Unless noted, calls come from the whole dose curve; as a rule, active = well fitted curve in the direction sought with a large enough effect; inconclusive = small, poorly fitted or top-dose-only effect, or another doubt; inactive = no such curve, though single readings can be large; an effect the other way counts as inactive or inconclusive.
Columns and labels:
[1] = target: Cytochrome P450 1A2 (Homo sapiens) (UniProt P05177); assay: p450-cyp1a2 (AID 410; calls by dose curve; note: potency is the fitted concentration of half-maximal effect)
In short: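 Human CYP1A2 (20nM) demethylated Luciferin-ME at its Km (100uM) in 100mM KPO4. After 10 min compound preincubation, NADPH regeneration ran the reaction 60 min at room temperature. Luciferin was read by luminescence, normalized to 57 uM furafylline.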

[2] = target: Glucocorticoid receptor (Homo sapiens) (UniProt P04150); assay: GR-GFP Redistribution (AID 450;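 active = compounds whose dose series gives a full or clear partial fitted curve of increased nuclear translocation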; note: potency is the fitted concentration of half-maximal effect); conditions: U2OS GR-GFP nuclear translocation, laser cytometry, 2 h
[3] = target: Glucocorticoid receptor (Homo sapiens) (UniProt P04150); assay: GR-EFC Redistribution (AID 451; calls by dose curve; note: potency is the fitted concentration of half-maximal effect); conditions: CHO-K1 GR-EFC translocation, beta-gal luminescence, 2 h
In short: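 CHO-K1 cells stably expressing nuclear-localized β-gal enzyme acceptor and GR fused C-terminally to the enzyme donor fragment; ligand-driven nuclear translocation restores β-gal by complementation. Compounds titrated up to 46 uM final, 2 h at 37 °C; luminescence read.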

[4] = target: DNA dC->dU-editing enzyme APOBEC-3G (Homo sapiens) (UniProt Q9HC16); assay: qHTS for inhibitors of Vif-A3G interactions: Validation (AID 588379)
In short: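 HeLa cells stably expressing Vif and A3G-eYFP, 700 cells/well, incubated overnight at 37 deg C, then exposed to compound overnight at 37 deg C. Inhibition of Vif-mediated degradation read as increased yellow fluorescence (Ex 488/Em 500-530) by laser-scanning cytometry.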

[5] = tested on: Zika virus NS2B-NS3 protease; assay: Primary screen GU AMC qHTS for Zika virus inhibitors (AID 1347154); note: nearly all actives have a fitted effect of over 70% in size
In short: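 Unlinked Zika NS2B hydrophilic domain/NS3 protease domain noncovalent complex (25 nM final) in 10 mM Tris-HCl pH 8.0, 0.01% Tween 20, with AMC peptide substrate. Fluorescence (ex 340, em 450 nm) change over 15 min, room temperature; percent inhibition fitted to 4-parameter Hill equation.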

[6] = Primary qHTS for small molecule stabilizers of the endoplasmic reticulum resident proteome: Secreted ER Calcium Modulated Protein (SERCaMP) assay (AID 1508630)
In short: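 GLuc-SERCaMP-expressing SH-SY5Y cells, pretreated 16 h with compound, are challenged with thapsigargin to empty ER calcium stores; after 4 h, coelenterazine is added directly to the medium and luminescence is imaged.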

[7] = AP1 Signaling Pathway (AID 357; active = well fitted curve in either direction with a large enough effect, not every such curve was filed as active;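 note: ME-180 reporter cells stimulated with EGF at its EC50 level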)
In short: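 A ratiometric CCF4 readout (405 nm excitation; 460 and 530 nm emission) quantified AP-1-driven beta-lactamase in ME-180 cells after 5 h with compound and EC50 EGF; AC50 values were derived for activators and inhibitors.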

[8] = NFAT Signaling Pathway (AID 444; active = well fitted curve in either direction with a large enough effect, not every such curve was filed as active;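 note: carbachol stimulus at about its EC50 of 1 µM final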); conditions: Jurkat NFAT-bla M1, carbachol, beta-lactamase ratio, 5 h; at 38 µM (top of the series)
In short: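 Jurkat cells carrying an NFAT-driven β-lactamase reporter and co-transfected muscarinic M1 receptor were treated with compound plus carbachol (1 uM final, an EC50 level) for 5 h at 37 °C. CCF4 loading followed for 1 h at RT; 460/530 nm ratio gave %activity.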

[9] = target: 3',5'-cyclic-AMP phosphodiesterase 4B (Homo sapiens) (UniProt Q07343); assay: qHTS Assay for Inhibitors of PDE-IV (AID 607; active = well fitted activation curve with a large enough effect in the main read-out, with a control signal flat, not every such curve was filed as active)
In short: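 Cell-based read-out of cAMP via a modified cyclic nucleotide-gated channel and membrane potential dye (535/590 nm) in HEK293 cells expressing PDE4 endogenously. Compounds tested up to 22.9 uM final; 100 uM RO 20-1724 reference.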

[10] = target: Pyruvate kinase (Leishmania mexicana) (UniProt Q27686); assay: qHTS Validation Assay for Inhibitors of Leishmania Mexicana Pyruvate Kinase (AID 945)
In short: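 Purified LmPYK (E451W mutant, 0.2 nM) was incubated 1 h at room temperature with 0.5 mM PEP and 0.1 mM ADP in 50 mM imidazole pH 7.2, 50 mM KCl, 7 mM MgCl2; ATP formed was read by PKLight luminescence, normalized to DMSO wells.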

[11] = target: Pyruvate kinase PKM (Homo sapiens) (UniProt P14618); assay: qHTS Assay for Activators of Human Muscle Pyruvate Kinase (AID 954; active = well fitted curve in the direction sought with a large enough effect, not every such curve was filed as active)
In short: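 Human PKM2 activity is measured as ATP generation, detected by luciferase-coupled luminescence. The enzyme (0.1 nM) acts on 0.5 mM PEP and 0.1 mM ADP for 1 h at ambient temperature; data are normalized to uninhibited and full-inhibition wells.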

[12] = target: Alpha-galactosidase (Coffea arabica) (UniProt Q42656); assay: Counterscreen for Glucocerebrosidase Inhibitors: qHTS Assay for Coffee Bean alpha-Galactosidase at pH 4.5 (AID 957)
In short: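 Green coffee bean enzyme (2 nM final) was incubated with compounds (0.7 nM to 77 uM) and 4-methylumbelliferyl alpha-D-galactopyranoside (80 uM final) in 50 mM citric acid, 0.005% Tween-20, pH 4.5, 20 min at room temperature; AC50 from Hill fits.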

[13] = target: Alpha-galactosidase A (Homo sapiens) (UniProt P06280); assay: Counterscreen for Glucocerebrosidase Inhibitors: qHTS Assay for Human alpha-Galactosidase at pH 4.5 (AID 992)
In short: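 Quantitative HTS: compounds tested from 0.7 nM up to 77 uM against 2 nM enzyme with 80 uM 4-MU alpha-D-galactopyranoside. The 20 min room-temperature reaction is stopped with 1M NaOH/1M glycine, pH 10.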

[14] = target: alpha-glucosidase (Oryza sativa, rice) (UniProt Q653V4); assay: Counterscreen for Glucocerebrosidase Inhibitors: qHTS Assay for Rice alpha-Glucosidase at pH 5.0 (AID 997)
In short: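 Rice alpha-glucosidase (4 nM final) with 400 uM 4-methylumbelliferyl-alpha-D-glucopyranoside in citrate buffer pH 5.0, 20 min at room temperature, stopped at pH 10; fluorescence 365/440 nm, compounds 0.7 nM–77 uM, AC50 from Hill fits.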

[15] = target: Alpha-galactosidase (Coffea arabica) (UniProt Q42656); assay: Counterscreen for Glucocerebrosidase Inhibitors: qHTS Assay for Coffee Bean alpha-Galactosidase at pH 5.9 (AID 998)
In short: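 Green coffee bean enzyme (2 nM final) was incubated with compounds (0.7 nM–77 uM) and 4-methylumbelliferyl alpha-D-galactopyranoside (80 uM) in citrate buffer pH 5.9, 20 min at room temperature. High-pH stop; fluorescence 365/440 nm; AC50 from Hill fits.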

[16] = target: Mitogen-activated protein kinase 10 (Mus musculus) (UniProt Q61831); assay: JNK3 AlphaScreen Assay (AID 530; active = well fitted curve in either direction with a large enough effect, not every such curve was filed as active;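 note: kinase came from lysate of stimulated human HepG2 cells; signal reports phosphorylation of biotinylated GST-cJun 1-79 at Ser73 with 10 µM ATP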)
In short: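 JNK3 came from HepG2 lysates pre-activated with IL-1beta and TNF-alpha and phosphorylated biotinylated GST-cJun (1-79) at 10 uM ATP, pH 7.6, room temperature. Compounds were titrated. AlphaScreen signal used anti-phospho-cJun (Ser73) antibody.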

[17] = target: Cytochrome P450 2C19 (Homo sapiens) (UniProt P33261); assay: qHTS Assay for Inhibitors and Substrates of Cytochrome P450 2C19 (AID 899); note: nearly all actives have a fitted effect of over 60% in size; note: potency is the fitted concentration of half-maximal effect
In short: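 Human CYP2C19 (5nM) with Luciferin-H EGE at 10uM (its KM) in 50mM KPO4 was preincubated with compound for 10 min at 37C. NADPH regeneration started a 60 min 37C reaction. Luciferin was read by luminescence, normalized to 57uM ketoconazole.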

[18] = target: Ubiquitin carboxyl-terminal hydrolase 1 (Homo sapiens) (UniProt O94782); assay: Inhibitors of USP1/UAF1: Pilot qHTS (AID 504865);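 note: rhodamine fluorescence freed from ubiquitin-rhodamine substrate followed over time; top concentration of the series differs between compounds; nearly all actives have a fitted effect of over 35% in size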
In short: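 Deubiquitinase activity followed as kinetic rhodamine fluorescence release from 150 nM Ub-Rho. 1 nM USP1/UAF1 with compound, after 15 min room-temperature preincubation, in HEPES pH 7.8 buffer containing TCEP, EDTA, BSA and Tween-20.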

[19] = target: Cytochrome P450 2D6 (Homo sapiens) (UniProt P10635); assay: qHTS Assay for Inhibitors and Substrates of Cytochrome P450 2D6 (AID 891); note: potency is the fitted concentration of half-maximal effect; nearly all actives have a fitted effect of over 60% in size
In short: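 Human CYP2D6 (5 nM) with 30 uM Luciferin-ME EGE (at Km) in 100 mM KPO4, compound preincubated 10 min, then NADPH regeneration system for 60 min at room temperature. Luciferin read by luminescence; normalized to 1.43 uM quinidine.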

Chain of Cytochrome P450 1A2 (Homo sapiens) (P05177 whole entry, looked up): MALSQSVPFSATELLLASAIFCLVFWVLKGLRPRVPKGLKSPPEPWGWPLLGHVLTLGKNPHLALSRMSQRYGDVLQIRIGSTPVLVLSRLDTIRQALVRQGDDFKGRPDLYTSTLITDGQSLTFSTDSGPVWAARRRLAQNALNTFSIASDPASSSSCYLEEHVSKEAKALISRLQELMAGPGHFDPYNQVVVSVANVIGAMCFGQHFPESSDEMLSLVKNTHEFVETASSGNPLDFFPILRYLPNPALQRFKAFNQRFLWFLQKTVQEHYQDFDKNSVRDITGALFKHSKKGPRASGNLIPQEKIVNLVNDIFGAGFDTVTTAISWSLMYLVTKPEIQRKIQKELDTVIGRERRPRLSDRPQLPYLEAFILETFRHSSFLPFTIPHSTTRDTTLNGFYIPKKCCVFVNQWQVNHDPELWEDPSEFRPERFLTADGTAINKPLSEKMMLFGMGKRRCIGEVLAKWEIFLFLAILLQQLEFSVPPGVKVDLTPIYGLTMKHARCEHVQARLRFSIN
Chain of Ubiquitin carboxyl-terminal hydrolase 1 (Homo sapiens) (O94782 whole entry, looked up): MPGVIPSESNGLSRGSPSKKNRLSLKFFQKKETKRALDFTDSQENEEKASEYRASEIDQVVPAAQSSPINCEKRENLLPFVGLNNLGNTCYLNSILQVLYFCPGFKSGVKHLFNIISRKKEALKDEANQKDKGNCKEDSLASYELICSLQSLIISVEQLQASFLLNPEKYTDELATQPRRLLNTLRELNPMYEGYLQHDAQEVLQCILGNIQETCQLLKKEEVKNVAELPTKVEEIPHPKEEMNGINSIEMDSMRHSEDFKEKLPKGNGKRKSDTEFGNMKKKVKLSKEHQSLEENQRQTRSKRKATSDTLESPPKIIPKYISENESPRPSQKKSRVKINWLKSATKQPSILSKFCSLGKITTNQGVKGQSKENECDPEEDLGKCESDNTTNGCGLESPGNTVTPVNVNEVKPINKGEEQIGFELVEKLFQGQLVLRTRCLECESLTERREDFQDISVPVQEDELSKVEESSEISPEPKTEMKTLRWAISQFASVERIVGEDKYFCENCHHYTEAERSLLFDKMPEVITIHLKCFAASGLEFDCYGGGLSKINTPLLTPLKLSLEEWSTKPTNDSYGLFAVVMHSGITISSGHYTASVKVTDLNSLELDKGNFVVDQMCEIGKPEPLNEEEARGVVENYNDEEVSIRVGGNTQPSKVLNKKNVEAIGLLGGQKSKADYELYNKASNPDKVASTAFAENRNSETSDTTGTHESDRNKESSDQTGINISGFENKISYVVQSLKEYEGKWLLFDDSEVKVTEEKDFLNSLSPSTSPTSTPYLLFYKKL
Chain of Glucocorticoid receptor (Homo sapiens) (P04150 whole entry, looked up, the tested form may be a part): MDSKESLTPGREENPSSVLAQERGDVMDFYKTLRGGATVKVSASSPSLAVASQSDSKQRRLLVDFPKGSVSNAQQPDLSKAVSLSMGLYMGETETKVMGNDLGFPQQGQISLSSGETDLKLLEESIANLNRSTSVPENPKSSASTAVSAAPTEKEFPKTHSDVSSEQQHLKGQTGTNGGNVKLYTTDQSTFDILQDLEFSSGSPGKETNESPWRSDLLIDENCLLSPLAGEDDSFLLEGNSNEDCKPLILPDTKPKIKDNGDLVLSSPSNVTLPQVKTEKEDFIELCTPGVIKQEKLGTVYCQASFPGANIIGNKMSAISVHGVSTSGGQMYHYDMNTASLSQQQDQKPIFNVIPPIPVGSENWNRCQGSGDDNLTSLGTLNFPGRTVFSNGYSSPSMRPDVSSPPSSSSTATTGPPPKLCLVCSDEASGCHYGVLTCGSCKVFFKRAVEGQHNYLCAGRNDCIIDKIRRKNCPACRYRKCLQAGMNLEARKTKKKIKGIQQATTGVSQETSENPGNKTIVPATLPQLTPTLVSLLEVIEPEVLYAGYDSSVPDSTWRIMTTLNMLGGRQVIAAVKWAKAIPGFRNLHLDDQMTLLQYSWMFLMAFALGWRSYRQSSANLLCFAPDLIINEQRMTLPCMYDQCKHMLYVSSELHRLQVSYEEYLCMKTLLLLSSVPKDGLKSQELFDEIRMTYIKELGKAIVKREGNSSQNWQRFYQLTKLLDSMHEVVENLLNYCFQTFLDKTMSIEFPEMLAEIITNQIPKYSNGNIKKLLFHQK
Chain of DNA dC->dU-editing enzyme APOBEC-3G (Homo sapiens) (Q9HC16 whole entry, looked up): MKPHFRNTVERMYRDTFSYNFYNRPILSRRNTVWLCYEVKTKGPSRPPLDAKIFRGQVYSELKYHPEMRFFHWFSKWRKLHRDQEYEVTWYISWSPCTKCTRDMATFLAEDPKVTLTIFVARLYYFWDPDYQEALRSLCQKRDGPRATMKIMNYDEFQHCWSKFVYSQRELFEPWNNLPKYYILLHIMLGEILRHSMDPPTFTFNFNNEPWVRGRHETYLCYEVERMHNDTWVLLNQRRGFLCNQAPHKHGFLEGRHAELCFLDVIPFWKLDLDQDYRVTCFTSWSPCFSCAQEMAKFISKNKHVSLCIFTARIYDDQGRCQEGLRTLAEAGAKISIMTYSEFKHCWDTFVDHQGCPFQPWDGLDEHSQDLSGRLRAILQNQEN
Chain of Cytochrome P450 2D6 (Homo sapiens) (P10635 whole entry, looked up): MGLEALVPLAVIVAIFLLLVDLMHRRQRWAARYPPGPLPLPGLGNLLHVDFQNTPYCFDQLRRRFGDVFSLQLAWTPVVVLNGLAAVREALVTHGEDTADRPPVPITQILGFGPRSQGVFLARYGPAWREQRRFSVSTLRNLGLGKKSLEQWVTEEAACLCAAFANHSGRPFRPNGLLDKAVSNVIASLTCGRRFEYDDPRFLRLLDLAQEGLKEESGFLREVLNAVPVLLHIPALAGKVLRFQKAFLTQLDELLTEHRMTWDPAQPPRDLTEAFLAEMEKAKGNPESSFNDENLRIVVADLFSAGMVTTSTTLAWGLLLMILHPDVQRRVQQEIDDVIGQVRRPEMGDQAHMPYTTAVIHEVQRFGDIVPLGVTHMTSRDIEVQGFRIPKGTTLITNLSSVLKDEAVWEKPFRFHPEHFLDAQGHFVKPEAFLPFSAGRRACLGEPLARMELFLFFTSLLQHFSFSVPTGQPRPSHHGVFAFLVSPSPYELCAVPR
Chain of 3',5'-cyclic-AMP phosphodiesterase 4B (Homo sapiens) (Q07343 whole entry, looked up): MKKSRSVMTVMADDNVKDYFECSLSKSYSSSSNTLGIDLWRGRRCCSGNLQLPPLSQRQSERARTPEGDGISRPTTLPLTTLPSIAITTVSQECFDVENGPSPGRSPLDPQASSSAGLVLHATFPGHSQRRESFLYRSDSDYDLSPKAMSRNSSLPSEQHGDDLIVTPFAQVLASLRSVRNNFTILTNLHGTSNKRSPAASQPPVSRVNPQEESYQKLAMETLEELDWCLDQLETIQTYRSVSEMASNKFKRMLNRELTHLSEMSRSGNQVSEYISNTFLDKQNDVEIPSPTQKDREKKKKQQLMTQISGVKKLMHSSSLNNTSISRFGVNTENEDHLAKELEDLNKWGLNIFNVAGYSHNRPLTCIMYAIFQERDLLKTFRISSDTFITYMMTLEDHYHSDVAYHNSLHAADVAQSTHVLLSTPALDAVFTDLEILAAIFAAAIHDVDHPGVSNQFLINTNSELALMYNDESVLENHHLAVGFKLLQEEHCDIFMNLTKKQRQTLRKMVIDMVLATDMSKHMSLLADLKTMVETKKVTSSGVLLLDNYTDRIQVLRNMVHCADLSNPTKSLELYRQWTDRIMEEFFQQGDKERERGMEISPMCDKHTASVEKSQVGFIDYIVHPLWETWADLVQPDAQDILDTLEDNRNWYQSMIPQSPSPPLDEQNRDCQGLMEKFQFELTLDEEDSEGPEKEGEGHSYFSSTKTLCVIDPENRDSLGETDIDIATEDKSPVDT
Chain of Cytochrome P450 2C19 (Homo sapiens) (P33261 whole entry, looked up): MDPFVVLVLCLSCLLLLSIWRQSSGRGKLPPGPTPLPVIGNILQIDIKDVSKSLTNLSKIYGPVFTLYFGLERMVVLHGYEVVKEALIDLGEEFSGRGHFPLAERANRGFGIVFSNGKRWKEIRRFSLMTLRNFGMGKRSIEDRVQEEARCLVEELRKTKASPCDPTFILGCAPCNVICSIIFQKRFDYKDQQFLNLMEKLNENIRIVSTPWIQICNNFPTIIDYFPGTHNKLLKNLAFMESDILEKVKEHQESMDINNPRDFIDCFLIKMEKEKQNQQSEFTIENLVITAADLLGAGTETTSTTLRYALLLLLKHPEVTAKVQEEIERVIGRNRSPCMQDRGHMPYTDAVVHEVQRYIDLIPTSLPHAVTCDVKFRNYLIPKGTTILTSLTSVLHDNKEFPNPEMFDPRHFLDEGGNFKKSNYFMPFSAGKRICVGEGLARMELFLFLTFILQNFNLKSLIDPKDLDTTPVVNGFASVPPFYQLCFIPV
Chain of Alpha-galactosidase (Coffea arabica) (Q42656 whole entry, looked up): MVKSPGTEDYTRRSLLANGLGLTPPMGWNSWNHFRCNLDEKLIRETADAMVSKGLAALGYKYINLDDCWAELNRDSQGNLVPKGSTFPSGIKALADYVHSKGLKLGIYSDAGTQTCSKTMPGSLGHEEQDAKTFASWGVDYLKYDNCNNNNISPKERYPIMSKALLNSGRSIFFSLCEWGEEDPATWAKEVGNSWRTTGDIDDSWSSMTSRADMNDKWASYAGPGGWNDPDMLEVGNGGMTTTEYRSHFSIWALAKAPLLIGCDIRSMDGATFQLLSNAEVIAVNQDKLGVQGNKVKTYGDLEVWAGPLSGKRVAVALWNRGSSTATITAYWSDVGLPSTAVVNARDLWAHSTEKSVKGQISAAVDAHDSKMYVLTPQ
Chain of Alpha-galactosidase A (Homo sapiens) (P06280 whole entry, looked up): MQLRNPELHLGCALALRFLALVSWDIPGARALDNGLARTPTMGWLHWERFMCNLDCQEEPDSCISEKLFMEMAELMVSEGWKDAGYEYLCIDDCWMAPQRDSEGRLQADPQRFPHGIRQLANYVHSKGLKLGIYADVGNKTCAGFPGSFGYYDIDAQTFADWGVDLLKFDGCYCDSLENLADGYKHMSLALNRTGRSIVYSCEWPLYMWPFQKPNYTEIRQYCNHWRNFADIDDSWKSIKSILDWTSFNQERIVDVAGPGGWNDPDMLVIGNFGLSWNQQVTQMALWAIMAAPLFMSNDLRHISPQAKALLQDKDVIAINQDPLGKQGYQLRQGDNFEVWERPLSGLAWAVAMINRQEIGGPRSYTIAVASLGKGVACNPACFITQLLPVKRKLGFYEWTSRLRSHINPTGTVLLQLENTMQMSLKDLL

In the case of `COC(=O)CN1CN(c2ccccc2)C2(CCN(Cc3ccc4ccccc4c3)CC2)C1=O`, the Potency [1] is reported as “inactive”, the Potency [2] is reported as > 46 µM (inactive) and the Potency [3] is reported as > 46 µM (inactive). The Potency [4] was “inactive”, the Potency [5] was “inactive” and the Potency [6] was “inactive”.
With `COC(=O)N1CCN(C(=O)Cc2ccc(Cl)c(Cl)c2)[C@H](CN2CCCC2)C1` the outcome [7] was “inactive”, the Potency [1] was “inactive” and the activity change, negative = inhibition [8] was -16% (inactive). For the same molecule, the Potency [2] was > 46 µM (inactive) and 1.28 µM (active), the Potency [3] was > 46 µM (inactive) and the Potency [9] was “inactive”. The outcome [10] was “inactive”, the outcome [11] was “inactive” and the outcome [12] was “inactive”. For the same molecule, the outcome [13] was “inactive”, the outcome [14] was “inactive” and the outcome [15] was “inactive”. For the same molecule, the Potency [4] was “inactive”, the Potency [5] was “inactive” and the Potency [6] was “inactive”.
In the case of `C/C(=C\C=C/[C@@H](C)C(=O)O)[C@H]1CN[C@H](C(=O)O)[C@@H]1CC(=O)O`, the Potency [1] is reported as “inactive”, the Potency [2] is reported as > 46 µM (inactive) and the Potency [3] is reported as > 46 µM (inactive). For the same molecule, the outcome [16] was “inactive”, the Potency [17] was “inactive” and the Potency [18] was “inactive”. For the same molecule, the Potency [4] was “inactive”, the Potency [5] was “inactive” and the Potency [6] was “inactive”.
In the case of `c1ccc([C@H]2CNCc3ccccc32)cc1`, the Potency [1] is reported as “inactive”, the Potency [2] is reported as > 46 µM (inactive) and the outcome [16] is reported as “inactive”. For the same molecule, the Potency [19] was 5.01 µM (active), the Potency [18] was “inactive” and the Potency [4] was “inactive”. The Potency [5] was “inactive” and the Potency [6] was “inactive”.
In the case of `NC(=NCCc1ccc(I)cc1)SCCCc1cnc[nH]1`, the Potency [1] is reported as 15.8 µM (active), the Potency [2] is reported as > 46 µM (inactive) and the Potency [3] is reported as > 46 µM (inactive). The outcome [16] was “inactive”, the Potency [18] was “inactive” and the Potency [4] was “inactive”. For the same molecule, the Potency [5] was “inactive” and the Potency [6] was “inactive”.
In the case of `C=C1[C@@H](O)C2C=CC[C@H](C)C(=O)[C@@](C)(O)C=C[C@@H](OC(C)=O)[C@@]23C(=O)N[C@H](Cc2ccccc2)[C@@H]3[C@@H]1C` (stereo not given in full), the Potency [1] is reported as “inactive”, the Potency [2] is reported as > 46 µM (inactive) and the Potency [3] is reported as > 46 µM (inactive). The outcome [16] was “inactive”, the Potency [18] was “inactive” and the Potency [4] was “inactive”. For the same molecule, the Potency [5] was “inactive” and the Potency [6] was “inactive”.
With `Cn1cc(C(=O)C(=O)N[C@H]2CN3CCC2CC3)c2ccccc21` the Potency [1] was 15.8 µM (active), the Potency [2] was > 46 µM (inactive) and the Potency [3] was > 46 µM (inactive). For the same molecule, the outcome [16] was “inactive”, the Potency [19] was 0.0631 µM (active) and the Potency [18] was “inactive”. For the same molecule, the Potency [4] was “inactive”, the Potency [5] was “inactive” and the Potency [6] was “inactive”.
For `CC1=C(O)C(=O)[C@H]2O[C@@H]2C1=O`, the Potency [1] was “inactive”, the Potency [2] was > 46 µM (inactive) and the Potency [3] was > 46 µM (inactive). For the same molecule, the Potency [17] was 0.158 µM (active), the Potency [18] was “inactive” and the Potency [5] was “inactive”. For the same molecule, the Potency [6] was “inactive”.

— PubChem BioAssay (NCATS)
